In PubChem BioAssay (EPA / NIEHS):
“And” between values parts separate entries of the source, which are not always exact repeats. Equal values may be shown once. Some compounds were tested as several samples or in several runs, with calls that do not always agree. The source made the active and inactive calls. How the source made its calls: active means hit-call score of the fitted dose curve at least 0.9, where 1 is the maximum; inactive means score below 0.9.

How the values were obtained:
[1] = APR_HepG2_CellCycleArrest_24hr: Apredica 24-hour HepG2 Assay for Cell Cycle Arrest (AID 2282905); conditions: imaging, actives raise or lower the signal;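 further: cell cycle arrest scored as ratio of 2N to 4N nuclear DNA content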
Summary of the method: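 HepG2 cells were exposed to compounds at 0.39–200 uM (ten concentrations, duplicate) in 0.5% v/v DMSO for 24 hr. After formaldehyde fixation and Triton permeabilization, Hoechst 33342-stained nuclei were imaged at 20x; DNA content was quantified, with bidirectional fitting against DMSO.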

[2] = APR_HepG2_StressKinase_1hr: Apredica 1-hour HepG2 Assay for Stress Kinase (AID 2282906); conditions: HepG2 stress kinase (phospho-c-Jun) imaging, actives raise or lower the signal
Summary of the method: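 HepG2 cells dosed 0.39-200 uM (0.5% DMSO) for 1 h, then formaldehyde-fixed. Stress kinase read by phospho-c-Jun immunofluorescence using high-content imaging; bidirectional fit vs DMSO.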

[3] = APR_HepG2_NuclearSize_24hr: Apredica 24-hour HepG2 Assay for Nuclear Size (AID 2282907); conditions: high-content imaging, actives raise or lower the signal
Summary of the method: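 HepG2 human liver cells were exposed for 24 hr to compounds at 0.39–200 uM (ten concentrations, duplicate) in 0.5% v/v DMSO. They were then formaldehyde-fixed, Triton-permeabilized and Hoechst 33342-stained, and nuclear diameter was imaged at 20x. Bidirectional fits were made against DMSO.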

[4] = APR_HepG2_CellLoss_24hr: Apredica 24-hour HepG2 Assay for Cell Loss (AID 2282908); conditions: high-content imaging;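 on AC50: fit in both directions so a hit may be cell loss or gain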
Summary of the method: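 Compounds were tested at 0.39–200 uM in duplicate with 0.5% v/v DMSO final. Cells were then fixed in 3.7% formaldehyde, Hoechst 33342 nuclei were imaged at 20x by HCS, and cell number was fitted bidirectionally against DMSO.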

[5] = APR_HepG2_MicrotubuleCSK_24hr: Apredica 24-hour HepG2 Assay for Microtubule CSK Stabilty (AID 2282909); conditions: HepG2 microtubule cytoskeleton imaging, actives raise or lower the signal
Summary of the method: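 HepG2 cells exposed 24 h to compounds at 0.39–200 uM (duplicate, 0.5% v/v DMSO final), then fixed, permeabilized and immunostained for alpha-tubulin with Hoechst 33342. Cytoskeleton imaged at 20x; bidirectional fit versus DMSO baseline.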

[6] = APR_HepG2_MitoticArrest_24hr: Apredica 24-hour HepG2 Assay for Mitotic Arrest (AID 2282910); conditions: high-content imaging, actives raise or lower the signal
Summary of the method: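 HepG2 cells, 24 h exposure at 0.39-200 uM (10 concentrations, duplicate, 0.5% DMSO). Fixed, stained for phospho-histone H3 with Hoechst; imaged by high-content microscopy, bidirectional fit versus DMSO.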

[7] = APR_HepG2_MitoMembPot_24hr: Apredica 24-hour HepG2 Assay for Mitochondrial Membrane Potential (AID 2282911); conditions: imaging, actives raise or lower the signal
Summary of the method: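 Cells are dosed for 24 hr across 0.39 to 200 uM with solvent held at 0.5% DMSO. They are then stained with 250 nM MitoTracker Red CMXRos for 30 min, fixed in 3.7% formaldehyde and imaged.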

[8] = APR_HepG2_MitoMass_24hr: Apredica 24-hour HepG2 Assay for Mitochondrial Mass (AID 2282912); conditions: high-content imaging, actives raise or lower the signal
Summary of the method: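 Human HepG2 liver cells were exposed for 24 hr to compounds at 0.39–200 uM (duplicates, 0.5% v/v DMSO final). They were stained live with 250 nM MitoTracker Red CMXRos for 30 min, fixed in 3.7% formaldehyde, and imaged by HCS fluorescence; signals were fitted bidirectionally against DMSO.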

[9] = APR_HepG2_p53Act_24hr: Apredica 24-hour HepG2 Assay for p53 Activation (AID 2282913); conditions: high-content imaging, actives raise or lower the signal;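 further: p53 protein immunofluorescence averaged per cell in HepG2 with Hoechst nuclei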
Summary of the method: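 Human HepG2 liver cells; 24 hr cpd treatment, 0.39–200 uM, 0.5% DMSO final. Fixed in 3.7% formaldehyde, permeabilized with 0.5% Triton X-100, stained with anti-p53/Cy5 plus Hoechst 33342. Six images per well at 20x; gain or loss vs DMSO.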

[10] = APR_HepG2_CellCycleArrest_72hr: Apredica 72-hour HepG2 Assay for Cell Cycle Arrest (AID 2282914); conditions: high-content imaging, actives raise or lower the signal
Summary of the method: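 Read-out is Hoechst-stained nuclear DNA content measured by automated fluorescence imaging (20x, six images per well), fitted in both directions relative to DMSO. Human HepG2 liver cells received 0.39–200 uM compound for 72 hr at 0.5% v/v DMSO.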

[11] = APR_HepG2_CellLoss_72hr: Apredica 72-hour HepG2 Assay for Cell Loss (AID 2282915); conditions: high-content imaging
Summary of the method: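 HepG2 cells exposed 72 h to compound at 0.39–200 uM (10 concentrations, duplicate) in 0.5% DMSO. Fixed with 3.7% formaldehyde and Hoechst 33342-stained. Imaged at 20x; nuclear count gives cell number, fitted bidirectionally versus DMSO.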

[12] = APR_HepG2_P-H2AX_72hr: Apredica 72-hour HepG2 Assay for H2AX Phosphorylation (AID 2282916); conditions: imaging, actives raise or lower the signal;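 further: phospho-histone H2A.x immunostain intensity per cell marking DNA damage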
Summary of the method: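 HepG2 human liver cells were exposed for 72 hr to compounds at 0.39–200 uM (10 concentrations, duplicate per plate) in 0.5% v/v DMSO. Fixed, permeabilized cells were immunolabeled for phospho-histone H2A.x with Hoechst 33342 and imaged by HCS fluorescence; bidirectional fit versus DMSO.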

[13] = APR_HepG2_MitoMembPot_72hr: Apredica 72-hour HepG2 Assay for Mitochondrial Membrane Potential (AID 2282917); conditions: imaging, actives raise or lower the signal
Summary of the method: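 HepG2 cells dosed 72 hr with compound at 0.39–200 uM in duplicate, 0.5% v/v DMSO final. Mitochondria stained with 250 nM MitoTracker Red CMXRos for 30 min before formaldehyde fixation, imaged by high-content fluorescence; bidirectional fit versus DMSO.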

[14] = APR_HepG2_MitoticArrest_72hr: Apredica 72-hour HepG2 Assay for Mitotic Arrest (AID 2282918); conditions: high-content imaging, actives raise or lower the signal
Summary of the method: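 Read-out is phospho-histone H3 immunofluorescence with Hoechst nuclear segmentation, imaged at 20x. Human HepG2 liver cells received ten concentrations (0.39–200 uM, final DMSO 0.5% v/v) for 72 hr before fixation. Gain or loss of signal was fitted relative to DMSO.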

[15] = APR_HepG2_P-H2AX_24hr: Apredica 24-hour HepG2 Assay for H2AX Phosphorylation (AID 2282920); conditions: high-content imaging, actives raise or lower the signal
Summary of the method: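 HepG2, 24 hr, cpd 0.39–200 uM (10 conc, duplicate), DMSO 0.5% v/v final. Fix 3.7% formaldehyde, Triton X-100 permeabilize, anti-phospho-H2A.x 1:200 + Hoechst 2 ug/mL. Imaged, bidirectional fit vs DMSO.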

[16] = APR_HepG2_StressKinase_72hr: Apredica 72-hour HepG2 Assay for Stress Kinase (AID 2282921); conditions: HepG2 stress kinase (phospho-c-Jun) imaging, actives raise or lower the signal
Summary of the method: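 Cells were exposed for 72 h to ten concentrations (0.39–200 uM, duplicate) at 0.5% v/v DMSO final, then fixed with 3.7% formaldehyde, permeabilized and immunostained for phospho-c-Jun (Cy3 secondary) with Hoechst nuclear counterstain.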

[17] = APR_HepG2_StressKinase_24hr: Apredica 24-hour HepG2 Assay for Stress Kinase (AID 2282922); conditions: HepG2 stress kinase (phospho-c-Jun) imaging, actives raise or lower the signal
Summary of the method: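 HepG2 cells exposed 24 h to 0.39–200 uM compound in duplicate (0.5% v/v DMSO final). Cells fixed in 3.7% formaldehyde, permeabilized and immunostained for phospho-c-Jun; read by high-content fluorescence imaging, fitted bidirectionally against DMSO.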

[18] = APR_HepG2_p53Act_72hr: Apredica 72-hour HepG2 Assay for p53 Activation (AID 2282923); conditions: high-content imaging, actives raise or lower the signal;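 further: average cellular p53 protein immunofluorescence intensity in HepG2 cells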
Summary of the method: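 Cells were dosed for 72 hr with compounds at 0.39–200 uM in duplicate (final DMSO 0.5% v/v), then fixed in 3.7% formaldehyde, permeabilized with Triton X-100 and immunostained for p53 (Cy5) with Hoechst 33342 nuclear counterstain.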

[19] = APR_HepG2_MitoMass_72hr: Apredica 72-hour HepG2 Assay for Mitochondrial Mass (AID 2282924); conditions: high-content imaging, actives raise or lower the signal;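 further: MitoTracker Red CMXRos stain intensity per cell imaged as mitochondrial mass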
Summary of the method: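 HepG2 cells dosed 72 hr at 0.39–200 uM (0.5% DMSO), in duplicate. MitoTracker Red CMXRos 250 nM loaded 30 min before formaldehyde fixation; high-content fluorescence imaging, bidirectional fit versus DMSO.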

[20] = APR_HepG2_MicrotubuleCSK_72hr: Apredica 72-hour HepG2 Assay for Microtubule CSK Stabilty (AID 2282919); conditions: HepG2 microtubule cytoskeleton, high-content imaging, actives raise or lower the signal
Summary of the method: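 HepG2 cells were exposed 72 hr to compound at 0.39–200 uM in duplicate (0.5% DMSO final), then fixed and permeabilized. Alpha-tubulin immunofluorescence was imaged by high-content microscopy, with bidirectional fitting against DMSO and taxol as positive control.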

Measured: AC50

CC(C)C1(C)N=C(c2nc3ccccc3cc2C(=O)O)NC1=O (configuration not stated)
not listed: [20]
inactive: all other assays above

Cc1ccc(-c2c(Cl)nc(C#N)n2S(=O)(=O)N(C)C)cc1
active: [7] 78.1 µM | [11] 65.4 µM | [12] 104 µM
not listed: [20]
inactive: all other assays above

CON(C)C(=O)Nc1ccc(Cl)c(Cl)c1
active: [1] 31.2 µM | [7] 28.9 µM | [13] 23.1 µM | [19] 67 µM
not listed: [20]
inactive: all other assays above

Cc1cc(Cl)ccc1OCC(=O)O
not listed: [20]
inactive: all other assays above

COC(=O)N(OC)c1ccccc1COc1ccn(-c2ccc(Cl)cc2)n1
active: [4] 3.37 µM | [7] 0.332 µM | [11] 1.44 µM | [12] 25.5 µM | [13] 3.69 µM | [14] 39.9 µM | [20] 3.29 µM
not listed: [5]
inactive: all other assays above

COc1nc(C)nc(NC(=O)NS(=O)(=O)c2ccccc2CCC(F)(F)F)n1
inactive: all assays above

COc1nc(NC(C)C)nc(NC(C)C)n1
not listed: [20]
inactive: all other assays above

Cc1c(F)c(F)c(COC(=O)C2C(/C=C(\Cl)C(F)(F)F)C2(C)C)c(F)c1F (configuration not stated)
not listed: [5]
inactive: all other assays above

CCCCNC(=O)OCC#CI
active: [4] 2.6 µM and 6.77 µM | [7] 119 µM and 41 µM | [11] 1.45 µM and 7.9 µM | [14] 9.07 µM | [20] 18 µM | [19] 5.54 µM
inactive: [1] | [2] | [3] | [6] | [8] | [9] | [10] | [12] | [13] | [14] | [20] | [15] | [16] | [17] | [18] | [19]

Fc1ccc(Oc2ccnc3cc(Cl)cc(Cl)c23)cc1
active: [4] 100 µM | [6] 109 µM | [11] 76.2 µM | [15] 100 µM
not listed: [20]
inactive: all other assays above

CCOC(=O)C(Cl)Cc1cc(-n2nc(C)n(C(F)F)c2=O)c(F)cc1Cl (configuration not stated)
not listed: [5]
inactive: all other assays above

COC(=O)C=C(C)OP(=O)(OC)OC
not listed: [20]
inactive: all other assays above
